Laboratory results from publication PMC4336329 (PLoS ONE, 2015).
Among all 310,000 compounds or so, about 14,000 (4.5%) showed an effect of 50% or more. The effect is printed as a negative number. Shown is part of a subset that was picked to be rich in strong results.

What follows are compounds tested against human ether-à-go-go-related gene (hERG) potassium channel (human, UniProt Q12809) (assay: primary screen, population patch clamp on CHO cells stably expressing hERG; higher = less effect of the substance).
human ether-à-go-go-related gene (hERG) potassium channel, sequence (Q12809 whole entry, looked up): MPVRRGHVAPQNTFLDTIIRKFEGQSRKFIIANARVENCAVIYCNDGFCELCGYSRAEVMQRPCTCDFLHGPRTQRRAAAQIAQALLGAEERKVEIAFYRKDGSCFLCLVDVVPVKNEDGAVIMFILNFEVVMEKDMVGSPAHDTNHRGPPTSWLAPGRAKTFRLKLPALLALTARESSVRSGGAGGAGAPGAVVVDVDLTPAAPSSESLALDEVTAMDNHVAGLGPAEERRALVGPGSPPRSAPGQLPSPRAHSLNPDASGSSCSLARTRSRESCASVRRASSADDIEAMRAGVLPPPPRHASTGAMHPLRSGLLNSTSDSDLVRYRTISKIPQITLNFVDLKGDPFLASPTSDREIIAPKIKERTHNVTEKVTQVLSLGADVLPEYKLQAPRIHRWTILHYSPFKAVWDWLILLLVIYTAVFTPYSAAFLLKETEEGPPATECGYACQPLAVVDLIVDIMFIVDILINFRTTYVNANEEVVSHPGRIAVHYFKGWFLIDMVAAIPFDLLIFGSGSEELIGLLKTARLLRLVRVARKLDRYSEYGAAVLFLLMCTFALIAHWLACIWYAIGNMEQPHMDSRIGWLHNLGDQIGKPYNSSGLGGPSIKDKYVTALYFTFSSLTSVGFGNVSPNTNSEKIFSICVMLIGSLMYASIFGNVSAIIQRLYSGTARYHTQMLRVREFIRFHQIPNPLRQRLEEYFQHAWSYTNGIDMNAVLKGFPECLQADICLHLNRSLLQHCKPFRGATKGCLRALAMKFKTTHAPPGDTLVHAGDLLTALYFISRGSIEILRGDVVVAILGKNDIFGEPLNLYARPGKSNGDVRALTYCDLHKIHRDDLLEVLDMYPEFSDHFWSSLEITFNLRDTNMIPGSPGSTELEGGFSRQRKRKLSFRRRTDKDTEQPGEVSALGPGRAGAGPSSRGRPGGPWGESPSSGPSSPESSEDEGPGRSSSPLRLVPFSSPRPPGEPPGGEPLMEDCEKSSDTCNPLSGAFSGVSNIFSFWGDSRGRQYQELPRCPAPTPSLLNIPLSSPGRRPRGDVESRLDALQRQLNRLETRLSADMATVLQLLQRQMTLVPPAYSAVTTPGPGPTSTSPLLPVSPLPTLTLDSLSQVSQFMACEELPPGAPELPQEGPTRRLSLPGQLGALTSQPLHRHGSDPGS
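Also: peak tail current of the secondary pulse compared with the same well before compound.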

Question: Which “hERG current change (%, negative = inhibition) at 10uM” value does the source give for `O=C(CSc1nnnn1C1CCCCC1)Nc1cccc(NC(=O)c2ccco2)c1` here?
Answer: -27.8%

Question: How did the “hERG current change (%, negative = inhibition) at 10uM” value turn out when `O=C(O)CSCC(=O)Nc1ccc(C(=O)O)cc1` was run?
Answer: 12.5%

Question: How did the “hERG current change (%, negative = inhibition) at 10uM” value turn out when `Cl.O=C1c2cccc3cccc(c23)C(=O)N1CC1CCN(CC(O)COc2ccc3ccccc3c2)CC1` (centres unmarked) was run?
Answer: -46.1%

Question: Which “hERG current change (%, negative = inhibition) at 10uM” value does the source give for `Cc1ccc(NC(=O)c2ccc3c(c2)OCO3)cc1S(=O)(=O)N1CCOCC1` here?
Answer: -20.3%

Question: With `Cc1c(N/C(=N/S(=O)(=O)c2ccc(F)cc2)c2ccccc2)c(=O)n(-c2ccccc2)n1C` as the compound, how does the “hERG current change (%, negative = inhibition) at 10uM” value read?
Answer: 0.39%

Question: Which “hERG current change (%, negative = inhibition) at 10uM” value does the source give for `O=C(NCC1COCCO1)C1CCN(S(=O)(=O)c2ccccc2)CC1` (centres unmarked) here?
Answer: -7.05%

Question: How did the “hERG current change (%, negative = inhibition) at 10uM” value turn out when `Cc1ccc(N(Cc2cc3ccccc3[nH]c2=O)C(=O)c2cccs2)cc1C` was run?
Answer: 9.8%

Question: With `CN(CC(=O)Nc1ccc(Cl)cc1F)C1CCS(=O)(=O)C1` (centres unmarked) as the compound, how does the “hERG current change (%, negative = inhibition) at 10uM” value read?
Answer: -20.6%

Question: `O=C(Nc1ccc(F)cc1)C1COc2ccccc2O1` (centres unmarked) was tested. Which “hERG current change (%, negative = inhibition) at 10uM” value did it give?
Answer: 9.07%

Question: `N=C1C(c2ccccc2)=C(O)CN1Cc1ccco1` was tested. Which “hERG current change (%, negative = inhibition) at 10uM” value did it give?
Answer: 6.39%

Question: For `CCOc1ccc(S(=O)(=O)N2CCC(C(=O)NCc3ccccc3CN3CCCC3)CC2)cc1`, which “hERG current change (%, negative = inhibition) at 10uM” value is on record?
Answer: -64.3%

Question: With `O=C(Cc1cccs1)Nc1ccc(S(=O)(=O)N2CCCCC2)cc1` as the compound, how does the “hERG current change (%, negative = inhibition) at 10uM” value read?
Answer: 5.37%

Question: With `COc1ccc(OC)c(C2C(C(=O)c3cc4ccccc4o3)=C(O)C(=O)N2c2cc(C)on2)c1` (centres unmarked) as the compound, how does the “hERG current change (%, negative = inhibition) at 10uM” value read?
Answer: 2.7%

Question: With `COc1ccc(C(=O)NC(=S)NCc2cccnc2)cc1[N+](=O)[O-]` as the compound, how does the “hERG current change (%, negative = inhibition) at 10uM” value read?
Answer: -12.3%

Question: Which “hERG current change (%, negative = inhibition) at 10uM” value does the source give for `Cc1ccc2nc(SCC(=O)c3ccccc3)nc(=O)n2c1` here?
Answer: -10.1%

Question: Which “hERG current change (%, negative = inhibition) at 10uM” value does the source give for `CCN1CCN(c2ccc(NC(=O)COc3ccc([N+](=O)[O-])cc3)cc2)CC1` here?
Answer: -54.3%

Question: How did the “hERG current change (%, negative = inhibition) at 10uM” value turn out when `C/C=C(\C)C(=O)NCCN1C2=NC[C@H](Cc3ccc(O)cc3)N2C[C@H]1Cc1ccc(O)cc1` was run?
Answer: 16.5%

Question: How did the “hERG current change (%, negative = inhibition) at 10uM” value turn out when `COc1ccc(C2CC(c3ccccc3)Nc3nc(NC(=O)c4cccs4)nn32)cc1` (centres unmarked) was run?
Answer: -52%

Question: How did the “hERG current change (%, negative = inhibition) at 10uM” value turn out when `Cc1ccc(C(c2nnnn2CCc2ccccc2)N2CCSCC2)cc1` (centres unmarked) was run?
Answer: -13.5%

Question: How did the “hERG current change (%, negative = inhibition) at 10uM” value turn out when `O=C(NC(=S)Nc1ccc(S(=O)(=O)N2CCCC2)cc1)C1CC1` was run?
Answer: -29.8%

Question: With `Cc1ccc2c(c1)C1CN(C)CCC1N2C(=O)COc1ccc(N(C)S(=O)(=O)c2cccs2)cc1` (centres unmarked) as the compound, how does the “hERG current change (%, negative = inhibition) at 10uM” value read?
Answer: -52.9%

Question: `CCC1CCCCN1CCCNC(=O)c1cc2c(=O)oc3ccc(C)cc3c2s1` (centres unmarked) was tested. Which “hERG current change (%, negative = inhibition) at 10uM” value did it give?
Answer: -69.5%

Question: Which “hERG current change (%, negative = inhibition) at 10uM” value does the source give for `Cc1ccc(-n2nnc3ccccc3c2=O)cc1C` here?
Answer: -2.63%

Question: How did the “hERG current change (%, negative = inhibition) at 10uM” value turn out when `COC(=O)c1cc(-c2c(-c3ccc4c(c3)OCO4)noc2-c2ccsc2)cc([N+](=O)[O-])c1` was run?
Answer: 10.7%

Question: `CSc1ncccc1C(=O)Nc1ccc(C)cn1` was tested. Which “hERG current change (%, negative = inhibition) at 10uM” value did it give?
Answer: 0.536%

Question: Which “hERG current change (%, negative = inhibition) at 10uM” value does the source give for `CSc1ccc(CNc2cccc3ccccc23)cc1` here?
Answer: 2.23%

Question: How did the “hERG current change (%, negative = inhibition) at 10uM” value turn out when `Cc1cccc(NC(=O)C2CCN(c3ncnc4c3nc3n4CCCCC3)CC2)n1` was run?
Answer: -29.5%

Question: `CN1CC(C(=O)c2cccs2)C(c2ccc(Cl)cc2)C1` (centres unmarked) was tested. Which “hERG current change (%, negative = inhibition) at 10uM” value did it give?
Answer: -49.2%

Question: `CCN(CC)CCCN(C(=O)c1cccs1)c1nc(-c2ccc(OC)cc2)cs1` was tested. Which “hERG current change (%, negative = inhibition) at 10uM” value did it give?
Answer: -83.3%

Question: Which “hERG current change (%, negative = inhibition) at 10uM” value does the source give for `O=C(COC(=O)c1ccc(Cl)c(S(=O)(=O)N2CCCCC2)c1)NCC1CCCO1` (centres unmarked) here?
Answer: -14.1%

Question: How did the “hERG current change (%, negative = inhibition) at 10uM” value turn out when `CCCCN(C)CCNC(=O)C1CCN(S(=O)(=O)c2cccc3nsnc23)CC1` was run?
Answer: -15.3%

Question: `Cc1c(C)n(Cc2ccc(F)cc2)c2ccc(C(=O)NCCN3CCOCC3)cc12` was tested. Which “hERG current change (%, negative = inhibition) at 10uM” value did it give?
Answer: -19.2%

Question: How did the “hERG current change (%, negative = inhibition) at 10uM” value turn out when `O=C(NCc1ccccc1)C(c1ccc(F)cc1)N(Cc1ccco1)C(=O)c1ccccn1` (centres unmarked) was run?
Answer: -24.4%

Question: Which “hERG current change (%, negative = inhibition) at 10uM” value does the source give for `O=C(NCC1CCCCC1)c1ccc([N+](=O)[O-])cc1` here?
Answer: -16%

Question: With `CS(=O)(=O)N1CCC(C(=O)Nc2cccc(Cl)c2)CC1` as the compound, how does the “hERG current change (%, negative = inhibition) at 10uM” value read?
Answer: 2.18%

Question: How did the “hERG current change (%, negative = inhibition) at 10uM” value turn out when `CC(C)Oc1cccc(C(=O)C2CCCN(Cc3ccc4nonc4c3)C2)c1` (centres unmarked) was run?
Answer: -1.53%

Question: For `COc1ccc(C(CNC(=O)Nc2ccc(Cl)cc2)N2CCN(C)CC2)cc1` (centres unmarked), which “hERG current change (%, negative = inhibition) at 10uM” value is on record?
Answer: -24.5%

Question: `CC#CC(=O)N1CCC(C(=O)Nc2ccc(Oc3ccccc3)nc2)CC1` was tested. Which “hERG current change (%, negative = inhibition) at 10uM” value did it give?
Answer: 1.55%

Question: Which “hERG current change (%, negative = inhibition) at 10uM” value does the source give for `COc1cccc(OC)c1OCCOCCN1CCN(C)CC1` here?
Answer: 20.8%

Question: With `Oc1ccc2ccccc2c1C=Nc1ccc(N2CCOCC2)cc1` as the compound, how does the “hERG current change (%, negative = inhibition) at 10uM” value read?
Answer: 3.04%

Question: `COc1cc(Nc2ccc(S(=O)(=O)N3CCN(C)CC3)cc2[N+](=O)[O-])cc(OC)c1` was tested. Which “hERG current change (%, negative = inhibition) at 10uM” value did it give?
Answer: -28.6%

Question: How did the “hERG current change (%, negative = inhibition) at 10uM” value turn out when `COc1cc(CNCc2cccnc2)ccc1OCc1ccccc1.Cl` was run?
Answer: -21.8%

Question: How did the “hERG current change (%, negative = inhibition) at 10uM” value turn out when `Cc1cc2c(C)nc(N/N=C/c3ccc(F)cc3)nc2o1` was run?
Answer: -52.7%

Question: `O=C(O)C1C2C=CC(C2)C1C(=O)Nc1cccc(C(F)(F)F)c1` (centres unmarked) was tested. Which “hERG current change (%, negative = inhibition) at 10uM” value did it give?
Answer: 8.95%

Question: For `Fc1ccc(OCCCCCCN2CCCC2)cc1`, which “hERG current change (%, negative = inhibition) at 10uM” value is on record?
Answer: -9.37%

Question: `Cc1cccc(C(=O)N2CCC(n3nnc4cc(F)ccc43)CC2)c1` was tested. Which “hERG current change (%, negative = inhibition) at 10uM” value did it give?
Answer: -34.8%

Question: `O=C(NCCCn1ccnc1)/C(=C/c1ccc(F)cc1)NC(=O)c1ccccc1` was tested. Which “hERG current change (%, negative = inhibition) at 10uM” value did it give?
Answer: -75.6%

Question: Which “hERG current change (%, negative = inhibition) at 10uM” value does the source give for `CCOC(=O)C1CCN(C2CCN(C(=O)c3oc4c(C)c(C)ccc4c3C)CC2)CC1` here?
Answer: -69.3%

Question: Which “hERG current change (%, negative = inhibition) at 10uM” value does the source give for `Cl.c1ccc(CN2CCN(c3nc(N4CCOCC4)c4ccccc4n3)CC2)cc1` here?
Answer: -70.3%

Question: For `Cc1cc(C(=O)CSc2nc(N)cc(N)n2)c(C)n1CCc1ccc(F)cc1`, which “hERG current change (%, negative = inhibition) at 10uM” value is on record?
Answer: -13.9%

Question: With `Cc1ccccc1CN1CCC(n2nccc2NC(=O)CCOc2ccccc2)CC1` as the compound, how does the “hERG current change (%, negative = inhibition) at 10uM” value read?
Answer: -44.9%

Question: `CC1(c2ccccc2)NC(=O)N(CC(=O)Nc2ccccc2C(=O)NC2CC2)C1=O` (centres unmarked) was tested. Which “hERG current change (%, negative = inhibition) at 10uM” value did it give?
Answer: -22.5%

Question: Which “hERG current change (%, negative = inhibition) at 10uM” value does the source give for `O=C(NC1CCCC1)C(c1cccnc1)N(C(=O)c1csnn1)C1CCCC1` (centres unmarked) here?
Answer: 13%

Question: `O=C(Nc1ccc(F)c(Cl)c1)C1CCCC1` was tested. Which “hERG current change (%, negative = inhibition) at 10uM” value did it give?
Answer: 25.2%

Question: With `COc1ccc(C(CCNCc2ccc(N(C)C)cc2)c2ccccc2)cc1` (centres unmarked) as the compound, how does the “hERG current change (%, negative = inhibition) at 10uM” value read?
Answer: -72.2%

Question: How did the “hERG current change (%, negative = inhibition) at 10uM” value turn out when `COCCC(=O)N1CCC(Oc2ccc(C(=O)NCCCC3CCCC3)cc2)CC1` was run?
Answer: -37.3%
